JMJD2A Tudor inh: blocks the human JMJD2A Tudor domain. O75164. Potency, µM (top dose mostly 114 µM), hits mostly inhibitors. AlphaScreen JMJD2A-Tudor / H3K4me3 peptide binding. AID 504339. 390,000 tested, 4.4% active; further: nearly all actives have a fitted effect of over 50% in size
HP1b chromo inh: HP1-beta chromodomain-methylated histone interaction inhibition; P83916; AlphaScreen HP1-beta / biotin-H3K9me3 peptide binding; Potency, µM (series often up to 114 µM), usual class: inhibitors; 390,000 tested, 0.56% active; AID 540317; further: nearly all actives have a fitted effect of over 70% in size
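HP1-beta protein (50 nM final) preincubated 30 min at room temperature with biotinylated H3(1-18)K9me3 peptide (50 nM) in PBS pH 7.4, 0.01% Tween-20, then compound added for 30 min. AlphaScreen streptavidin donor/nickel chelate acceptor beads (10 ug/mL final), 30 min dark, luminescence read.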
L3MBTL1 inh: blocks human L3MBTL1; AlphaScreen L3MBTL1–H3K9me1 peptide binding; Potency, µM (highest dose often 57.1 µM), actives largely listed as inhibitors; 230,000 tested, 0.66% active; further: nearly all actives have a fitted effect of over 60% in size
Target sequence (Q9Y468 whole entry, looked up): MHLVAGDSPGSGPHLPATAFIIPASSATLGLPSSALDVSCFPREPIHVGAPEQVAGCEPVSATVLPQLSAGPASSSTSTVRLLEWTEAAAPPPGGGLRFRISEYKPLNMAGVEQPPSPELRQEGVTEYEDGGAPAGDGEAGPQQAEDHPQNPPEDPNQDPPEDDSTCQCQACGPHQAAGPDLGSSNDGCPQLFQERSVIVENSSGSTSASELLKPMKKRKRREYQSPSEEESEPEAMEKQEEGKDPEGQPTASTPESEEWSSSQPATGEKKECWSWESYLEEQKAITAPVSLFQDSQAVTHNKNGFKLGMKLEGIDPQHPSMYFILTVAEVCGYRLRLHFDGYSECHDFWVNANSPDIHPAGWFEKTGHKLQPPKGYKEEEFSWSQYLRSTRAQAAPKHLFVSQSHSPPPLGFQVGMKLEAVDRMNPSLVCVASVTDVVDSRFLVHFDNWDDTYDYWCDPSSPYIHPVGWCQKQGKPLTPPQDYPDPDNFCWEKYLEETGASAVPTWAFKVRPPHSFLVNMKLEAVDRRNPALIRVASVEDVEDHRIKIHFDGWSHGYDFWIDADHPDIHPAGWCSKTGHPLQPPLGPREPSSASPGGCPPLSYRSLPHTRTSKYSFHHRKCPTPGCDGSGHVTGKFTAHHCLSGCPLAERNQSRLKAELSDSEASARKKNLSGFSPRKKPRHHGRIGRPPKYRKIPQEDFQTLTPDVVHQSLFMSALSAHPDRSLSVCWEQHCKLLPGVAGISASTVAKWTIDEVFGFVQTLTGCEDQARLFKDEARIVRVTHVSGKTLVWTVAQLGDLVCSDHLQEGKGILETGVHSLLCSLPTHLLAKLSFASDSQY
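First, the protein-peptide complex forms for 30 min at room temperature (L3MBTL1 50 nM, biotinylated H3K9me1 peptide 75 nM). Next, compounds are pin-transferred and incubated 30 min. Finally, AlphaScreen beads are added and read after 30 min.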
BAZ2B block: BAZ2B (human) inhibition; AlphaScreen BAZ2B-H3K14Ac peptide displacement; 360,000 tested, 4.4% active; Potency, µM (titrated, usually from 114 µM), actives largely listed as inhibitors; Q9UIF8; AID 504333; further: nearly all actives have a fitted effect of over 60% in size
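Protein-peptide AlphaScreen: BAZ2B 50 nM, b-H3K14Ac 50 nM, 1x PBS pH 7.4 + 0.01% Tween-20. Preincubation 30 min RT; cpd 30 min RT (top 110 uM); beads 20 min RT, light-protected.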
Sfp inh: inhibitors of Bacillus subtilis Sfp phosphopantetheinyl transferase; Q9F4F7; 310,000 tested, 3.5% active; AID 1490; Potency, µM, usual class: inhibitors; Biochemical Sfp PPTase activity, qHTS;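 further: the enzyme is Sfp with the accession as filed and its product quenches rhodamine fluorescence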
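Step 1, compound plus 15 nM Sfp-PPTase, 15 min, room temperature. Step 2, add rhodamine-CoA (5 uM) and BHQ-2-YbbR (12.5 uM). Step 3, read 525/598 nm fluorescence at 0 and 30 min.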
G9a inh: G9a (human) methyltransferase inhibition. AID 504332. Potency, µM (highest dose often 102 µM), most hits filed as inhibitors. Q96KQ7. 350,000 tested, 8.8% active. G9a H3K9 monomethylation, AlphaScreen, 2 h; further: nearly all actives have a fitted effect of over 75% in size
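G9a (20 nM) was preincubated 15 min with compound, then reacted 2 h at room temperature with 500 nM biotin-H3K9 peptide and 20 µM SAM. Monomethyl-H3K9 detected by AlphaScreen using anti-H3K9me1 antibody.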
Numbers stand for hits; i = inactive; ? = inconclusive; nt = no result shown; [ ] = another dose, or the depositor's remark. An excerpt weighted towards active compounds, which were near 12% of everything screened. The call rests on the fitted dose curve; in most records, active means well fitted curve in the direction sought with a large enough effect; inconclusive means small, poorly fitted or top-dose-only effect, or another doubt; inactive means no such curve, though single readings can be large; an effect the other way counts as inactive or inconclusive.

SMILES	JMJD2A Tudor inh	HP1b chromo inh	L3MBTL1 inh	BAZ2B block	Sfp inh	G9a inh
COc1ccc(/C=N/Nc2nnc(Cc3ccc(OC)c(OC)c3)c(=O)[nH]2)cc1	i	i	i	?	i	?
COc1ccc2[nH]cc(CCNc3ncncc3-c3cccc(C#N)c3)c2c1	nt	nt	nt	nt	i	i[0.501 µM]
Cc1noc(C)c1CSc1nnc(-c2ccccc2)n1N	?	?	nt	i	32µM	3.2µM
Cc1cc(NC(=O)C23CC4CC(CC(C4)C2)C3)n[nH]1	i	i	i	?	i	i
CCOC(=O)c1cc(C#N)c(SCC(=O)O)[nH]c1=O	32µM	i	i	?	50µM	?
CCOc1ccc(OCC(=O)Nc2ccccc2N2CCCC2)cc1	?	i	i	?	nt	50µM
O=C(O)c1c2c(nc3ccc(S(=O)(=O)N4CCC(C(=O)N5CCCCC5)CC4)cc13)CCCC2	i	i	nt	?	i	50µM
C[C@@H]1NC(=O)c2cc([N+](=O)[O-])cc(I)c2NCCCC[C@@H](C(N)=O)NC(=O)[C@H](CC(N)=O)NC1=O	i	i	i	?	?	32µM
Cc1[nH]c2ccccc2c1/C=N/NS(=O)(=O)c1ccccc1	?	i	i	i	i	50µM
CCOC(=O)c1cc2n(c1/N=C/N(C)C)-c1ccccc1C2=O	i	i	nt	i	7.9µM	?
Cc1c(N)c(C(C)(C)C)cc(C(C)(C)C)c1[N+](=O)[O-]	i	i	i	i	i	i
CCCc1[nH]n(-c2ccc(F)cc2)c(=O)c1C=Nc1ccc(C)cc1	i	i	i	i	i	i
COc1ccccc1NC(=O)c1cc2c(=O)oc3ccc(C)cc3c2s1	i	i	nt	i	nt	0.71µM
CCOC(=O)C1CCCN(Cc2nc(N)nc(Nc3ccccc3OC)n2)C1 (stereo unspecified)	56µM	i	i	?	i	i
CSC1=NC2(CCN(C(=O)NC3CCCCC3)CC2)N=C1c1ccc(C)c(C)c1	i	i	nt	i	nt	i
O=C(NCc1cc2ccccc2[nH]1)C1CCC(=O)N(CCCN2CCCC2=O)C1 (stereo unspecified)	i	i	nt	i	i	i
O=C(CCCn1c(=O)oc2ccccc21)Nc1ccccc1	i	i	i	i	nt	i
O=C1N=c2ccccc2=C1c1sc(=S)n(NC(=O)c2ccccc2)c1O	i	i	nt	?	i	40µM
COCCNC(=O)C(c1ccc(O)cc1)N(Cc1ccccc1)C(=O)CCC(=O)Nc1nccs1 (stereo unspecified)	i	i	nt	i	i	i
O=C1C=CC(=O)N1	i	?	i	i	nt	2µM
O=C1NNC(c2ccccc2)=N/C1=C\c1ccccc1	i	i	i	i	i	nt
COc1ccc(C)cc1NC(=O)N1CCN(c2nnc(C)c3c(C)n(-c4ccccc4)nc23)CC1	i	i	nt	i	nt	i
O=C(O)CCCCC1CCSS1 (stereo unspecified)	i	i	3.2µM	1µM	i	1.8µM
C/C(=N\Nc1nc(C(C)(C)C)cs1)c1ccccc1	?	i	nt	?	i	71µM
CSc1nnnn1-c1ccc(Cl)cc1	i	i	i	i	i	nt
SMILES	JMJD2A Tudor inh	HP1b chromo inh	L3MBTL1 inh	BAZ2B block	Sfp inh	G9a inh
O=C(/C=C/c1ccco1)OCc1nnc(-c2ccccc2)o1	i	i	nt	50µM	i	50µM
CCc1ccccc1NC(=O)CNC(=O)CCc1nc2sc3c(c2c(=O)[nH]1)CCCC3	?	i	?	50µM	nt	?
COc1ccc(Nc2nnc(SC(C)C(=O)NC3CC3)s2)cc1 (stereo unspecified)	i	i	i	nt	nt	nt
Cc1ccc(C(=O)OCC(=O)NN2C(=O)NC3(CCC(C)CC3)C2=O)cc1 (stereo unspecified)	i	i	i	i	nt	?
COCCCNc1ncnc2c1nnn2C	i	i	nt	i	nt	i
Cc1cc(C)c2c(NC(=O)c3ccccc3)c(C(=O)Nc3ccc(F)cc3)sc2n1	i	i	nt	i	nt	i
O=C(Nc1nc(-c2ccccn2)cs1)C1CCCC1	?	i	?	50µM	?	?
Cc1[nH]c2ccccc2c1CCCO	i	i	i	i	i	i
COc1ccc(NC(=O)CCc2nc3c(C)nn(-c4ccc(C)cc4)c3n(C)c2=O)c(OC)c1	i	i	nt	i	nt	i[12.7 µM]

Screens (PubChem BioAssay)
